For orientation: inhibition means the drop in the measured response relative to a control, in per cent.

Here are results for 1 compound from ChEMBL document CHEMBL1961873, “Compounds: GSK PKIS; Assays: Nanosyn kinase panel” (2012).

The target in assay [1] is Sphingosine kinase 1 (Homo sapiens) (UniProt Q9NYA1). Particulars: at 1 µM.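 Further: mean SPHK1 inhibition value reported from the GSK PKIS kinase panel screen.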
Assay [2] concerns the target T1, Sphingosine kinase 2 (Homo sapiens) (UniProt Q9NRA0).
T1 sequence (whole entry): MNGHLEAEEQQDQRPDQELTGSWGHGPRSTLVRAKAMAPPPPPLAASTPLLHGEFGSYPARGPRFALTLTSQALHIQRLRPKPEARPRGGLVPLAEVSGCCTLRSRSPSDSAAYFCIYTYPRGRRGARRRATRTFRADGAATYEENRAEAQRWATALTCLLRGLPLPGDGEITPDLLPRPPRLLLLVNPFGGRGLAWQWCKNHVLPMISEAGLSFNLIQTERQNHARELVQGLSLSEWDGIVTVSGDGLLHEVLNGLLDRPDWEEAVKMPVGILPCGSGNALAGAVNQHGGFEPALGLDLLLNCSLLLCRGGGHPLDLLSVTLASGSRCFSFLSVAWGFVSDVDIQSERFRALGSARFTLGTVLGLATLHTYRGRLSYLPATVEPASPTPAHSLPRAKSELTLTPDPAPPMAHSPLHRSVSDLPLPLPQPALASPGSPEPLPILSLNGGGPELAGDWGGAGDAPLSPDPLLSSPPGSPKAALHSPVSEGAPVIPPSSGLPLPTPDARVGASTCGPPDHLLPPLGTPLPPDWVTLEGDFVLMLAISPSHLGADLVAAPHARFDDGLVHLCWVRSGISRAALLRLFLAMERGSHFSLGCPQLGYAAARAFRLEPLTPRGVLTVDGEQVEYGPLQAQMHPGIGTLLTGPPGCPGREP
Particulars: at 0.1 µM.

For assay [3], the target named is T1, Sphingosine kinase 2 (Homo sapiens). The conditions noted are these: at 1 µM.
Assay [4] has as its target Casein kinase II subunit alpha (Homo sapiens) (UniProt P68400). The conditions noted are these: at 0.1 µM.
Assay [5] shares this target. Particulars: at 1 µM.
Assay [6] concerns the target T2, Inhibitor of nuclear factor kappa-B kinase subunit alpha (Homo sapiens) (UniProt O15111).
T2 sequence (whole entry): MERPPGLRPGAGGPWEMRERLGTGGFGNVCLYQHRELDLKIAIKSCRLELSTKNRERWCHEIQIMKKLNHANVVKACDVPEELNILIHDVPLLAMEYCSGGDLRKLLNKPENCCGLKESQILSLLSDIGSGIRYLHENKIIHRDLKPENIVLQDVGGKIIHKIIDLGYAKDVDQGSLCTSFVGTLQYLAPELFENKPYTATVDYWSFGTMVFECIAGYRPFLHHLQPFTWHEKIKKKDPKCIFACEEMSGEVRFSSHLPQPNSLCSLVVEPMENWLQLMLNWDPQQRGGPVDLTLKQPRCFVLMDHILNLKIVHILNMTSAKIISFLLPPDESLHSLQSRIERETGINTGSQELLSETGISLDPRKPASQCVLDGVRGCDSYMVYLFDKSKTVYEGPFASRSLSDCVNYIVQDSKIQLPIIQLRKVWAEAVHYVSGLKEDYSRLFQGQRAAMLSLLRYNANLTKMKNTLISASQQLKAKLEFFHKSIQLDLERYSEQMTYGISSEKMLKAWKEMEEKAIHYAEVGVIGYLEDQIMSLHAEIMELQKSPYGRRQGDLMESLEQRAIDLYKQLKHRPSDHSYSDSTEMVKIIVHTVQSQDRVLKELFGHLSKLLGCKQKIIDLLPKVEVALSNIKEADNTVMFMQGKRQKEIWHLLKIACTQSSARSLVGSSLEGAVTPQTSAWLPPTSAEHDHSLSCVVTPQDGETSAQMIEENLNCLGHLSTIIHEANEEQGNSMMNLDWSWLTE
Particulars: at 0.1 µM.

Assay [7] concerns the target T2, Inhibitor of nuclear factor kappa-B kinase subunit alpha (Homo sapiens). The conditions noted are these: at 1 µM.
Assay [8] has as its target T3, Inhibitor of nuclear factor kappa-B kinase subunit beta (Homo sapiens) (UniProt O14920).
T3 sequence (whole entry): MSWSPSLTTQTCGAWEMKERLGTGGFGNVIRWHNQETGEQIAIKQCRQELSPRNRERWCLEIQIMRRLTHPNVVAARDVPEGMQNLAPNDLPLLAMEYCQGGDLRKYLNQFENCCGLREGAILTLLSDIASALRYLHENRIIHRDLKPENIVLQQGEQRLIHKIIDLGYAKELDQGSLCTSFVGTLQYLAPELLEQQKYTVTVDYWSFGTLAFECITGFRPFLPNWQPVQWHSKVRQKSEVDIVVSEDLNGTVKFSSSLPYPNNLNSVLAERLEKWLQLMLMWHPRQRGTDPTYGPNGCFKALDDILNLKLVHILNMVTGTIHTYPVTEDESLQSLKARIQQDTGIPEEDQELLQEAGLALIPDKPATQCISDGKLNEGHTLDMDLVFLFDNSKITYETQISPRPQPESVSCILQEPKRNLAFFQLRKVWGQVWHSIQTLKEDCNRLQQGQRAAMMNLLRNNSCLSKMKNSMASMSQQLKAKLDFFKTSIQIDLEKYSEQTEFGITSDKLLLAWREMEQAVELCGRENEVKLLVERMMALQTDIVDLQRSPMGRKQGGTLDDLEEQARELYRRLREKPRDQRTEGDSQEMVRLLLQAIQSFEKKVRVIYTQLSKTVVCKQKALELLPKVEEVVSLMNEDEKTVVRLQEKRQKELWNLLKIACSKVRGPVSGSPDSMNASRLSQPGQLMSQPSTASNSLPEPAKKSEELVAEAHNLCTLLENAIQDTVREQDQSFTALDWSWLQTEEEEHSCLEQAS
The conditions noted are these: at 0.1 µM.

Assay [9] has as its target T3, Inhibitor of nuclear factor kappa-B kinase subunit beta (Homo sapiens). Particulars: at 1 µM.
For assay [10], the target named is T4, Inhibitor of nuclear factor kappa-B kinase subunit epsilon (Homo sapiens) (UniProt Q14164).
T4 sequence (whole entry): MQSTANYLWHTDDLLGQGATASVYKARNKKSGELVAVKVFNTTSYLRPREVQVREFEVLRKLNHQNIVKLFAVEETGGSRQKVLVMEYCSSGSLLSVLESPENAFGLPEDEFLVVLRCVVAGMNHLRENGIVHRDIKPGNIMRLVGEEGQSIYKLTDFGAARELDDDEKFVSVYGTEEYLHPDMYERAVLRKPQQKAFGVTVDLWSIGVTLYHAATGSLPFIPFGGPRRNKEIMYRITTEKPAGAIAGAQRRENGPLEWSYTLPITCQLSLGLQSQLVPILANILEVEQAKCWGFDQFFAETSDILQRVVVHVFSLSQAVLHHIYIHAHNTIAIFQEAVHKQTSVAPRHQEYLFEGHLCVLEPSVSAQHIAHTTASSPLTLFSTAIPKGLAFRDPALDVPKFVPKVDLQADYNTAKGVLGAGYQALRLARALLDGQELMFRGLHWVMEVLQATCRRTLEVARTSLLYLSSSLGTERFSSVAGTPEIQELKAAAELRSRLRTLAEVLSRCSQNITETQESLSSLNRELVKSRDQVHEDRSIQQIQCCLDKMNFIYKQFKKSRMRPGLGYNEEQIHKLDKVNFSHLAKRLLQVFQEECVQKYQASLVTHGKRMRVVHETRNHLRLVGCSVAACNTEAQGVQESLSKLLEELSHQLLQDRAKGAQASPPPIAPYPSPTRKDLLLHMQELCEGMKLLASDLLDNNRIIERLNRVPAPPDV
The conditions noted are these: at 0.1 µM.

In assay [11] the target is T4, Inhibitor of nuclear factor kappa-B kinase subunit epsilon (Homo sapiens). Particulars: at 1 µM.
The target of assay [12] is T5, Serine/threonine-protein kinase Nek1 (Homo sapiens) (UniProt Q96PY6).
T5 sequence (whole entry): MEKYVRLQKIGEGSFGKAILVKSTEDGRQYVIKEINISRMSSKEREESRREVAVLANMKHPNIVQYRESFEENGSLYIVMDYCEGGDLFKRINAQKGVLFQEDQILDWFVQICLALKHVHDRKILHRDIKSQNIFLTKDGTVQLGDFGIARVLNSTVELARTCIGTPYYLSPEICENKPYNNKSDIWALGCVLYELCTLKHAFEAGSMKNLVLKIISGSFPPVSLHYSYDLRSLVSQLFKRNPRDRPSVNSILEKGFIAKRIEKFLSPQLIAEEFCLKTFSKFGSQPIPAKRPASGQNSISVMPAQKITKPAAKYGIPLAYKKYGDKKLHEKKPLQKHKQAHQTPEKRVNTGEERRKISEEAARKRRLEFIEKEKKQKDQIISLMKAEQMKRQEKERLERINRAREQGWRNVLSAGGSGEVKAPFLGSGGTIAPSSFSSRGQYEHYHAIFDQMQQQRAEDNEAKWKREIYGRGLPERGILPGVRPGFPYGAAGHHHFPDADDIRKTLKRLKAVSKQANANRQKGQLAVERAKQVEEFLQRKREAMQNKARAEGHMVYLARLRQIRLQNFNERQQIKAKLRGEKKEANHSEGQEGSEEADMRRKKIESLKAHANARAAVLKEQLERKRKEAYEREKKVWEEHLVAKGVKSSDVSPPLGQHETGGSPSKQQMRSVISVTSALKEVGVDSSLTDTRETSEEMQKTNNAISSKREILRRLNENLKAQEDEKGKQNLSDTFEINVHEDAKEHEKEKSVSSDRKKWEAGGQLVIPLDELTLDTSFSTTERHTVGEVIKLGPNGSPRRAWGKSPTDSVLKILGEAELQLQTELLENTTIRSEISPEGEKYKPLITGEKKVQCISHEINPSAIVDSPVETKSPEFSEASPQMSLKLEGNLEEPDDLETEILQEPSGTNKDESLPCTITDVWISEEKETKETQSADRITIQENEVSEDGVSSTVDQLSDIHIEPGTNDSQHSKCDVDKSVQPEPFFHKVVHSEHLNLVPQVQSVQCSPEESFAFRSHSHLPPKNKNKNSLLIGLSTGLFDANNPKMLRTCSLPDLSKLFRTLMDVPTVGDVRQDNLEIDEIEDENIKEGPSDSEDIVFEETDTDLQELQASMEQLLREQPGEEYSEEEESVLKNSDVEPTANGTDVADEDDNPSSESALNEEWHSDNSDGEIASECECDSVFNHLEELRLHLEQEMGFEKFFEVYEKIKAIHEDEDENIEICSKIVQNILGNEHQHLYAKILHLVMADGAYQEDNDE
The conditions noted are these: at 0.1 µM.

Assay [13] concerns the target T5, Serine/threonine-protein kinase Nek1 (Homo sapiens). Particulars: at 1 µM.
Assay [14] has as its target T6, Serine/threonine-protein kinase Nek2 (Homo sapiens) (UniProt P51955).
T6 sequence (whole entry): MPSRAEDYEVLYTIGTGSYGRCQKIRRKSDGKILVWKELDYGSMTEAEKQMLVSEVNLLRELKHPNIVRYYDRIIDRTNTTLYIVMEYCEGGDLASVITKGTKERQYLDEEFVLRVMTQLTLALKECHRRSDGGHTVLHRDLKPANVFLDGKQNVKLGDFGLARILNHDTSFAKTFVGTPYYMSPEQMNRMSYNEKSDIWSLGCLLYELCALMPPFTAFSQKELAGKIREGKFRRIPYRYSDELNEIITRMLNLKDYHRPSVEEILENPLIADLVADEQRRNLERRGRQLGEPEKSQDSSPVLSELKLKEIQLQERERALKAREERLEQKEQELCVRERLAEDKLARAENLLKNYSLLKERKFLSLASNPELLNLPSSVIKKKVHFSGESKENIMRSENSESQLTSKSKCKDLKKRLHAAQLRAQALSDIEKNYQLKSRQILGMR
The conditions noted are these: at 0.1 µM.

In assay [15] the target is T6, Serine/threonine-protein kinase Nek2 (Homo sapiens). Particulars: at 1 µM.
The target of assay [16] is Serine/threonine-protein kinase Nek6 (Homo sapiens) (UniProt Q9HC98). Particulars: at 0.1 µM.
Assay [17] shares this target. Particulars: at 1 µM.
Assay [18] concerns the target Serine/threonine-protein kinase Nek7 (Homo sapiens) (UniProt Q8TDX7). The conditions noted are these: at 0.1 µM.
Assay [19] has the same target. Particulars: at 1 µM.
The target of assay [20] is T7, Serine/threonine-protein kinase Nek9 (Homo sapiens) (UniProt Q8TD19).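 Further: reported value is the mean percent inhibition of NEK9.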
T7 sequence (whole entry): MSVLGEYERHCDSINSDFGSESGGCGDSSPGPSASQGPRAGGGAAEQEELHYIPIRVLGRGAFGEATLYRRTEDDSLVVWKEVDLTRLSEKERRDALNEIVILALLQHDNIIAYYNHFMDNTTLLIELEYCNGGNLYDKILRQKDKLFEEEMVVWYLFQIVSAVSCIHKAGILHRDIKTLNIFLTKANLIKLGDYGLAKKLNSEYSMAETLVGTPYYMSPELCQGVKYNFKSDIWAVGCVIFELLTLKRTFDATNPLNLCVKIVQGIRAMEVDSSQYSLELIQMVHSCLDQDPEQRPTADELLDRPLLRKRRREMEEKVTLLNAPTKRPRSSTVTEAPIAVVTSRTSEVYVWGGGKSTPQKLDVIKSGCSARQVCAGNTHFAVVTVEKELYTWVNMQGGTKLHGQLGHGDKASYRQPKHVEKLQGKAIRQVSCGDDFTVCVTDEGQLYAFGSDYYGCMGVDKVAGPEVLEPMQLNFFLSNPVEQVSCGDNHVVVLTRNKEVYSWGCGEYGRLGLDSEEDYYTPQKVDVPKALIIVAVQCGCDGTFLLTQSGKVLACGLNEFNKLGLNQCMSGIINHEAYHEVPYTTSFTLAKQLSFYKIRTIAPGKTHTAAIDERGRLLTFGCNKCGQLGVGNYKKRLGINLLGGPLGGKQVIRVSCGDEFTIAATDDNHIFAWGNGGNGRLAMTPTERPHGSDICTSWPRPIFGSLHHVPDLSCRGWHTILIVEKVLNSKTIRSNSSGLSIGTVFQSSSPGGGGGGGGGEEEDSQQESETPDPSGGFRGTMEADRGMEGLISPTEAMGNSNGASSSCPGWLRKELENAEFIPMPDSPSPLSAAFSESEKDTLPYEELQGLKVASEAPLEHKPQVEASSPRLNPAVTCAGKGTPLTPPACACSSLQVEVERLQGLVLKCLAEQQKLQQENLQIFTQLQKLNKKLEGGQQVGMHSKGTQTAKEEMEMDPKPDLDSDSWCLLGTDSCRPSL
Particulars: at 0.1 µM.

Chain of Casein kinase II subunit alpha (Homo sapiens) (P68400 whole entry, looked up): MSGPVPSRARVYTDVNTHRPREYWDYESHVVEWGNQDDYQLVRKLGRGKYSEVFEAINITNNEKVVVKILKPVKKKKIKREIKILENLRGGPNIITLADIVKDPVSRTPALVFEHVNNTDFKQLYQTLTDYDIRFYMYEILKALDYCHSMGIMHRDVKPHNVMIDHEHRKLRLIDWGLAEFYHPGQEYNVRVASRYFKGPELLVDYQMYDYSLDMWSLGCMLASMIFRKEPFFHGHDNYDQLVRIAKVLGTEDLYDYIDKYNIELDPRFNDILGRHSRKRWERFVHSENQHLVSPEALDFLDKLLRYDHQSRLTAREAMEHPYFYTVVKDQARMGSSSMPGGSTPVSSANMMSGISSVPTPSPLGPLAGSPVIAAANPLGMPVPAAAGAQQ
Chain of Serine/threonine-protein kinase Nek6 (Homo sapiens) (Q9HC98 whole entry): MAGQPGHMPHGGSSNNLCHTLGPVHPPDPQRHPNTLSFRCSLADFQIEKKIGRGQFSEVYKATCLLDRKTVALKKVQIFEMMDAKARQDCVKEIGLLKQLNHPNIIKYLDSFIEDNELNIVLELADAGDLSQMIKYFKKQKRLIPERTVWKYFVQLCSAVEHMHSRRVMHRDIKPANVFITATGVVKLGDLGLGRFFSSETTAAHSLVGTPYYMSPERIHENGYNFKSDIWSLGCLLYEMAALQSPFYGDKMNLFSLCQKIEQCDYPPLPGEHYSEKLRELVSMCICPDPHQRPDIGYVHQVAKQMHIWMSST
Chain of Serine/threonine-protein kinase Nek7 (Homo sapiens) (Q8TDX7 whole entry, looked up): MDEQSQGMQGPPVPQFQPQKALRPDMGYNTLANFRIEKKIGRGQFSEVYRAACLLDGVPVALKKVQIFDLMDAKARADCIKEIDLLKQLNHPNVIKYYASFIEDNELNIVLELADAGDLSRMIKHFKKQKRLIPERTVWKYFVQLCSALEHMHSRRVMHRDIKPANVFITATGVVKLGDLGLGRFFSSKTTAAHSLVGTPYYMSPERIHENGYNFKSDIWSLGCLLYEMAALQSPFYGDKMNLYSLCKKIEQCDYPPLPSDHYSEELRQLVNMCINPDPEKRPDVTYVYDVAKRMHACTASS
Chain of Sphingosine kinase 1 (Homo sapiens) (Q9NYA1 whole entry): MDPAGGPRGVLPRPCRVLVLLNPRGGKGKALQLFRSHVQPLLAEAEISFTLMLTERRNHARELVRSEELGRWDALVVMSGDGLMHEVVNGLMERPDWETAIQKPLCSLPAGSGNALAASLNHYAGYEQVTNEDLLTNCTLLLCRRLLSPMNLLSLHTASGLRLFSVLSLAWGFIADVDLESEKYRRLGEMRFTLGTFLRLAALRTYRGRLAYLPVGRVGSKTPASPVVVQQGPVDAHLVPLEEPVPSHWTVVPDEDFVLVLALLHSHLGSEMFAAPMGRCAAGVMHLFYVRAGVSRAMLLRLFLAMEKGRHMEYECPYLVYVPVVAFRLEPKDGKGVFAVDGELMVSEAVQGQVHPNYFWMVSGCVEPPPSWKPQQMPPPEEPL

Consider `CC(C)(CO)CNC(=O)c1ccc2c(c1)/C(=N/Nc1ccc(S(N)(=O)=O)cc1)C(=O)N2`, for which the inhibition in assay [1] came out at 0.62%; in assay [2] it was 0.34%; in assay [3] it was 0.16%; in assay [4] it was 2.49%; in [5] it was 23.5%; in [6], 4.85%. Also, the inhibition in assay [7] came out at 3.43%; in assay [8], 3.25%; in assay [9], 0.5%; in assay [10] it was 14.3%; in assay [11], 59.7%; in [12], 0.37%. For the same compound, the inhibition was 1.29% in assay [13]; 0.26% in assay [14]; 0.85% in assay [15]; 1.63% in assay [16]; 0.2% in [17]; -1.3% in [18]. Also, the inhibition in assay [19] is 2.36%; in [20], 2.95%.
